KB-V1 cytotox: kills drug-selected multidrug resistant KB-V1 cells | KB-V1 MDR cells viability, CellTiter-Glo, 72 h | Potency, µM (doses to about 46.1 µM), hits mostly cytotoxic | 400,000 compounds, 3.4% hits | AID 1347076; also: nearly all actives have a fitted effect of over 60% in size
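Readout: CellTiter-Glo luminescence, 10 min after addition. Cells: KB-V1 MDR subline, 72 h at 37 degrees C with compound. Analysis: corrected, normalized data fitted to concentration-effect curves.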
KB-3-1 tox: kills parental KB-3-1 adenocarcinoma cells. AID 1347075. Potency, µM (highest dose often 46.1 µM), hits mostly cytotoxic. 400,000 compounds, 1.4% hits. KB-3-1 viability, CellTiter-Glo ATP luminescence, 72 h; also: nearly all actives have a fitted effect of over 60% in size
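Cytotoxicity measured as CellTiter-Glo luminescence after 72 h at 37 C. Compound titrations were pinned onto drug-naive KB-3-1 parental adenocarcinoma cells grown in DMEM with 10% FBS, and normalized data fitted to concentration-response curves.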
MCF10A rereplic: DNA re-replication induction in MCF 10a cells; MCF 10A DNA re-replication, Hoechst nuclear intensity, 48 h; Potency, µM (doses to about 46.1 µM), most hits filed as activators; 350,000 compounds, 2.9% hits; also: nearly all actives have a fitted effect of over 50% in size
ELG1 repair inh: inhibitors of ELG1-dependent DNA repair in HEK293T cells; HEK293T ELG1-luciferase reporter, luminescence, 16 h; DNA damage induced by 5-fluorouridine; Potency, µM (titrated, usually from 46.1 µM), most hits filed as inhibitors; 330,000 compounds, 2.3% hits; AID 504467; also: nearly all actives have a fitted effect of over 55% in size
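Step one: seed 2,000 cells per well. Step two: pin-transfer compound or DMSO alongside 5-fluorouridine. Step three: incubate 16 hr, 37 °C, 5% CO2. Step four: add ONE-Glo, wait 30 min, read luminescence.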
SW480 rereplic: induces DNA re-replication in SW480 colon adenocarcinoma cells | 340,000 compounds, 1.8% hits | Potency, µM (top dose mostly 46.1 µM), usual class: activators | SW480 DNA re-replication, Hoechst DNA content imaging, 48 h | AID 624297; also: nearly all actives have a fitted effect of over 55% in size
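First, 250 cells per well were seeded. Next, compound or vehicle (23 nL) was pinned in, plates sat 48 hr at 37 C. Finally Hoechst was added for 40 min before fluorescence scanning.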
Each line names hits and unclear results; the compound was inactive in the other large screens; ! = a repeat was not active. A selection: hits, their analogues and other compounds. The true share with any hit is near 8.1%. Calls follow the shape of the dose curve; as a rule, active = well fitted curve in the direction sought with a large enough effect; inconclusive = small, poorly fitted or top-dose-only effect, or another doubt; inactive = no such curve, though single readings can be large; an effect the other way counts as inactive or inconclusive.

CN1CCN(Cc2nc3ccccc3c(=O)n2Cc2nc(-c3ccc4ccccc4c3)cs2)CC1	KB-V1 cytotox 21µM!, KB-3-1 tox inconclusive, MCF10A rereplic inconclusive, ELG1 repair inh 13µM, SW480 rereplic 12µM
Fc1ccc(-n2cc(-c3ccccc3)[n+]3c2SCC3)cc1	KB-3-1 tox inconclusive, SW480 rereplic inconclusive
Oc1cccc(-c2ccc3nccn3c2)c1	none (no result: MCF10A rereplic, ELG1 repair inh, SW480 rereplic)
CCC(C)Sc1cccc(-c2nc3ccc(C)cn3c2NC2CCCCC2)c1 (stereo not drawn)	KB-V1 cytotox inconclusive, MCF10A rereplic inconclusive, ELG1 repair inh inconclusive
Cc1cccc(OCCSc2nncn2C)c1	ELG1 repair inh inconclusive
CCCN1CCc2c(sc(NC(=O)c3ccc(S(=O)(=O)N4CCN(C(=O)OCC)CC4)cc3)c2C(N)=O)C1	MCF10A rereplic inconclusive, ELG1 repair inh inconclusive, SW480 rereplic 21µM
COc1ccc(CCNc2ncnc3cc(OC)c(OC)cc23)cc1OC	KB-V1 cytotox 21µM, ELG1 repair inh 8.2µM, SW480 rereplic inconclusive
CCn1c(=O)cc(SCC(=O)N2CCN(c3ccccc3F)CC2)c2ccccc21	KB-V1 cytotox 23µM!, MCF10A rereplic inconclusive
CCC(=O)N1CCc2cc(S(=O)(=O)NC(CC(C)C)C(=O)NCc3ccc(C)cc3)ccc21 (stereo not drawn)	none (no result: MCF10A rereplic, ELG1 repair inh, SW480 rereplic)
c1ccc(OCCSc2nnc3sc4ccccc4n23)cc1	KB-V1 cytotox inconclusive, ELG1 repair inh inconclusive
CS(=O)(=O)N(CC(=O)N1CCCC1)c1cccc(Cl)c1Cl	none
Cc1sc(NC(=O)c2ccco2)c(C(c2cccnc2)N2CCN(C)CC2)c1C (stereo not drawn)	MCF10A rereplic inconclusive
CCNC(=O)COc1ccc(Br)cc1Cl	KB-V1 cytotox inconclusive, ELG1 repair inh inconclusive
CCCN1CCC(=NNc2ccc(S(N)(=O)=O)cc2[N+](=O)[O-])CC1	none
Fc1ccccc1-c1nnc2c3ccccc3nc(N3CCOCC3)n12	none
COc1ccc(CCNC(=O)c2c(O)nc3ccccn3c2=O)cc1OC	KB-V1 cytotox 7.3µM (no result: MCF10A rereplic, ELG1 repair inh, SW480 rereplic)
Cc1cc(Nc2ccc(Cl)cc2)n(-c2cccc(Cl)c2)n1	KB-V1 cytotox inconclusive, KB-3-1 tox inconclusive, MCF10A rereplic 25.9µM, SW480 rereplic inconclusive
Nc1c(C(=O)NC2CCCC2)c2nc3ccccc3nc2n1N	MCF10A rereplic inconclusive
COc1ccc(CCNCC(O)COc2ccc(OC)cc2C(C)(C)C)cc1 (stereo not drawn)	MCF10A rereplic inconclusive, SW480 rereplic 23µM
O=C(N/N=C/c1sc(N2CCOCC2)nc1-c1ccccc1)c1ccccc1O	KB-V1 cytotox inconclusive, KB-3-1 tox inconclusive, MCF10A rereplic inconclusive, ELG1 repair inh 18.4µM, SW480 rereplic inconclusive
Cc1ccc(-c2nc(CS(=O)(=O)CC(=O)N3CCc4ccccc4C3)c(C)o2)cc1	KB-V1 cytotox inconclusive, KB-3-1 tox 18.4µM, ELG1 repair inh inconclusive
C=CCCC(=O)Nc1nc(C)c(-c2csc(Nc3cc(OC)ccc3OC)n2)s1	KB-3-1 tox inconclusive, MCF10A rereplic inconclusive, ELG1 repair inh 7.31µM, SW480 rereplic 23.1µM
COc1ccc(C2=NN(C(=O)CSc3nc4ccccc4s3)C(c3ccc(F)cc3)C2)cc1 (stereo not drawn)	KB-V1 cytotox 11.6µM, KB-3-1 tox inconclusive
CCC(C)Sc1nc2c(c(=O)[nH]c(=O)n2C)n1CC(O)COc1ccccc1C (stereo not drawn)	KB-V1 cytotox 18µM, KB-3-1 tox inconclusive, MCF10A rereplic inconclusive, ELG1 repair inh 16µM
CC(C)Cc1nc2oc3c(NCCCN4CCOCC4)ncnc3c2c2c1CCC2	KB-3-1 tox inconclusive, SW480 rereplic inconclusive
CCNS(=O)(=O)c1ccc(CCC(=O)N2CCN(c3cccc(Cl)c3)CC2)cc1	ELG1 repair inh inconclusive
Cc1ccccc1C=Nc1ccccc1C(N)=O	KB-V1 cytotox inconclusive, KB-3-1 tox 3.7µM, MCF10A rereplic 3.3µM, ELG1 repair inh inconclusive, SW480 rereplic 4.1µM
CCOc1ccc2nc(NC(=O)c3ccc(S(=O)(=O)N4CCOCC4)cc3)sc2c1	none
O=C(CSc1ncc(-c2ccc(F)cc2)[nH]1)N1CCCCC1	ELG1 repair inh inconclusive
CCSc1ccc(-c2nn(-c3ccccc3)cc2/C=C(/C#N)C(=O)NC)cc1	MCF10A rereplic inconclusive, SW480 rereplic inconclusive
C=CCn1c(Sc2ccccc2)nc2c1c(=O)[nH]c(=O)n2C	KB-V1 cytotox 2.31µM, KB-3-1 tox 7.31µM
CCc1ccc(N(CC(=O)NCc2ccc(F)cc2)C(=O)c2csnn2)cc1	none
CCOC(=O)c1[nH]c2ccc(OC)cc2c1NC(=S)N1CCN(c2ccccc2OC)CC1	KB-V1 cytotox inconclusive, KB-3-1 tox 8.2µM, MCF10A rereplic inconclusive, ELG1 repair inh 7.3µM, SW480 rereplic inconclusive
O=C(Nc1ccc2nc(SCc3ccc(Cl)cc3)sc2c1)c1ccccc1C(=O)N1CCOCC1	MCF10A rereplic 6.5µM, ELG1 repair inh inconclusive
Cc1cc(NC(=O)CSc2cc(Cl)ccc2Cl)n(-c2ccccc2)n1	ELG1 repair inh 25.9µM
COC(CNC(=O)C1CCCN(S(=O)(=O)c2c(C)noc2/C=C/c2cccs2)C1)OC (stereo not drawn)	MCF10A rereplic 3.7µM
Cn1c(=O)c2cc(NC(=O)CCc3ccc4c(c3)OCO4)ccc2n1Cc1ccc(F)cc1	KB-3-1 tox inconclusive (no result: MCF10A rereplic, ELG1 repair inh, SW480 rereplic)
COc1ccc(CCNC(=O)CSC(=O)c2ccccc2)cc1OC	KB-V1 cytotox inconclusive, KB-3-1 tox inconclusive
CS(=O)(=O)N(CC(=O)NCCc1ccccc1)C1CCCCC1	KB-V1 cytotox 23.1µM
CCn1ncc(/C=N\NC(=O)c2csc3ccccc23)c1C	KB-V1 cytotox inconclusive, KB-3-1 tox 6.5µM, MCF10A rereplic 10µM, ELG1 repair inh inconclusive, SW480 rereplic 12µM
CCCCN(C=O)c1c(CC)nc2ccc(C(=O)NCc3cccs3)cn12	none (no result: MCF10A rereplic, ELG1 repair inh, SW480 rereplic)
CC1CCN(c2ccc(C(=O)NCCc3ccccc3)cn2)CC1	KB-V1 cytotox 13µM, ELG1 repair inh inconclusive
COc1cccc(-c2cc(C(F)(F)F)nc(N3CCN(c4ccccc4)CC3)n2)c1	KB-V1 cytotox 16.4µM, KB-3-1 tox inconclusive, MCF10A rereplic inconclusive
O=C(CN1C(=O)NC2(CCCCC2)C1=O)Nc1ccc(F)cc1	none
O=C1C(C2=C(O)c3ccccc3C2=O)=Nc2ccccc21	KB-V1 cytotox 7.3µM, KB-3-1 tox inconclusive, MCF10A rereplic 23µM, SW480 rereplic inconclusive
CCN(CC)S(=O)(=O)c1ccc(NC(=O)c2cc(=O)[nH]c3ccccc23)cc1	ELG1 repair inh inconclusive
Cc1ccc(S(=O)(=O)CCC(=O)OCC(=O)NCC(=O)Nc2cccc(C)c2C)cc1	MCF10A rereplic inconclusive
C=CCNC(=S)N/N=C/c1ccc(-c2cccc([N+](=O)[O-])c2)o1	KB-V1 cytotox inconclusive
O=C(CSc1nc2ccc(Cl)cc2[nH]1)NCCc1ccc(Cl)cc1	MCF10A rereplic inconclusive
CSc1ccccc1C(=O)C1CCCN(C(=O)c2ccc(N3CCOCC3)cc2)C1 (stereo not drawn)	ELG1 repair inh inconclusive
O=C(CCl)N1c2ccccc2Sc2ccc3ccccc3c21	KB-V1 cytotox inconclusive (no result: MCF10A rereplic, ELG1 repair inh, SW480 rereplic)
CCN(Cc1ccc2c(c1)OCO2)C(=O)/C=C/c1cccc(Br)c1	KB-3-1 tox inconclusive, MCF10A rereplic inconclusive

Bioassay records as filed in PubChem BioAssay.
